# DT40 TDP1 no CPT – qHTS for Inhibitors of human tyrosyl-DNA phosphodiesterase 1 (TDP1): qHTS in cells in absence of CPT. AID 686978, 2013. actives 15% (n = 420,000). Potency, µM (titrated, usually from 46.2 µM), for the others: at the highest dose activity change, negative = growth inhibition, hits mostly inhibitors. DT40 Tdp1-/- hTDP1 cells, no CPT, ATP luminescence, 48 h; further: potency means the concentration at half of the fitted maximal effect; on the % scale 0 is the no-effect control and ±100 the full control effect; nearly all actives have a fitted effect of over 55% in size
#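 Chicken DT40 Tdp1-/- cells complemented with human TDP1, screened without camptothecin (DMSO vehicle only), 400 cells/well. Compounds pin-transferred, cells incubated at 37 °C for at least 48 hr. Growth read as ATP-dependent luminescence (CellTiter-Glo, 30 min at RT).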
# DT40 TDP1 CPT – DT40-hTDP1 cell growth loss with CPT. chicken DT40 Tdp1-/-;hTDP1 cells + 20 nM CPT, ATP luminescence, 48 h. Potency, µM (top dose mostly 46.2 µM), for inactives: at the top dose activity change, negative = growth inhibition, hits mostly inhibitors. actives 12% (n = 420,000). AID 686979; further: potency means the concentration at half of the fitted maximal effect; on the % scale 0 is the no-effect control and ±100 the full control effect; nearly all actives have a fitted effect of over 55% in size
#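 Chicken DT40 Tdp1-/- cells stably complemented with human TDP1 were seeded at 400 cells/well in medium containing 20 nM camptothecin, exposed to pin-transferred compounds, and grown at 37 °C for at least 48 hr. Viability was read as ATP luminescence.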
# ClpP mod – qHTS Assay for Activators of ClpP; ATP-dependent Clp protease proteolytic subunit (Bacillus subtilis (strain 168)), P80244; purified B. subtilis ClpP, FRET peptide cleavage, 20 min; Potency, µM (top dose mostly 57.5 µM), for the others: at the top dose activity change, negative = active; actives 1.9% (n = 340,000); AID 651965, 2013; active means well fitted falling curve with a large enough effect; inconclusive means small, poorly fitted or top-dose-only effect; inactive means no such curve, though single readings can be large or run the other way; further: potency means the concentration at half of the fitted maximal effect; the source files actives as falling curves though it sought activators and does not explain the sign; nearly all actives have a fitted effect of over 65% in size
# Target sequence (P80244 whole entry, looked up): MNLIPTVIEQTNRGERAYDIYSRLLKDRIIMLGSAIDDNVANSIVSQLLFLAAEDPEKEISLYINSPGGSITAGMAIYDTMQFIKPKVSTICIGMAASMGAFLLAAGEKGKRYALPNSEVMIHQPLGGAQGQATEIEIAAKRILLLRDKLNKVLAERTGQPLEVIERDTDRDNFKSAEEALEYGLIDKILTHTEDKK
#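 FRET quenching reversal measured ClpP activation: 10 microg/mL B. subtilis ClpP at pH 8 with the FRET-FV decapeptide, read at 430 nm after 320 nm excitation. The 20-min minus 0-min signal was scaled between DMSO/no-enzyme wells and ADEP (5.8 microM final).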
# DRD3 agonist – D3 dopamine receptor (human) agonism. max activation, %. D3R DiscoveRx beta-arrestin cells, luminescence, 90 min. actives 0.58% (n = 410,000). P35462; in the data active means max activation above about 30%; further: 0% is about no effect
# Target sequence (P35462 whole entry, looked up): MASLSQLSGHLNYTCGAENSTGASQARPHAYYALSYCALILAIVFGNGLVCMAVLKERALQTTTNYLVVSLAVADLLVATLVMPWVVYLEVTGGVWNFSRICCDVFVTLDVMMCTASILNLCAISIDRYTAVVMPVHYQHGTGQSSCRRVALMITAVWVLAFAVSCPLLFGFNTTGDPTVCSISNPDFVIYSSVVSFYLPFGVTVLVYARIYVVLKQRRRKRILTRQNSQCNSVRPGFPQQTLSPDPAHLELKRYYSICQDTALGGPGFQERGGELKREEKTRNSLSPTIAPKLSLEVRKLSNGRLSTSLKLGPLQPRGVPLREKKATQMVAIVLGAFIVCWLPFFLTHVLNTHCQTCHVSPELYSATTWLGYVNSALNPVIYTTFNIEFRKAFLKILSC
#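 Cells at 1500/well, incubated overnight, then treated with pinned compounds (dopamine as control) for 90 min at 37 degrees C. DiscoveRx reagent added for 30 - 60 minutes at room temperature; luminescence read.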
# IL-1B inflam inh – blocks inflammasome-driven IL-1 beta release; THP-1 LPS/ATP IL-1B secretion, AlphaLISA, 16 h; hits give low values; activity change, % at 57.5 µM; actives 4.7% (n = 360,000); in the data active means activity change below about -50%; inconclusive means mostly about -30% to -49%; further: on the % scale 0 is the no-effect control and ±100 the full control effect
#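 THP-1 cells pretreated 1 hr with compounds (up to 57.5 uM final), then stimulated with LPS (250 ng/mL final) plus ATP (1.25 mM final); secreted IL-1B measured by AlphaLISA after 16 hr, decreased signal indicating inhibition.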
# DRD3 antagonist – D3 dopamine receptor (human) antagonism. P35462. D3R cells, DiscoveRx beta-arrestin luminescence, antagonist mode; hits give low values. max response, negative = inhibition, %. actives 2.5% (n = 360,000). AID 652054; in the data active means max response below about -50%; inconclusive means no clear call, values can overlap the other calls; further: on the % scale 0 is the no-effect control and ±100 the full control effect
#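 Cells plated overnight at 1500 cells/well, then exposed to library compounds with dopamine controls for 90 minutes at 37 degrees C. DiscoveRx reagent added for 30–60 minutes at room temperature; luminescence read, quantitative HTS format.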
# Numbers without * were called inactive; ? = inconclusive; / = not tested or not shown. Rows were chosen to be rich in hits. Some 21% of all compounds tested hit in one or more screens of this group. Unless noted, the call rests on the fitted dose curve; in most records, active means well fitted inhibition curve with a large enough effect; inconclusive means small, poorly fitted or top-dose-only effect; inactive means flat fitted curve, though single readings scatter.
SMILES,DT40 TDP1 no CPT,DT40 TDP1 CPT,ClpP mod,DRD3 agonist,IL-1B inflam inh,DRD3 antagonist
CC(=O)Cc1cc(O)c2ccccc2c1OC(=O)c1ccc(Br)cc1,20.6µM*,20.6µM*,0.7%,4.5,0.0,37.4
Oc1ccc(CNc2ccc(F)cc2)c2cccnc12,1.64µM*,2.91µM*,-2.2%,2.9,-2.6,13.7
CC(C)C(O)(C#CCN1CCCCC1)c1ccccc1 (configuration not stated),-13.6%,-5.2%,-0.6%,-28.9,-10.2,-71.4*
CN(C)c1ccc(-c2nc3n(n2)C(c2cccnc2)C2=C(CC(C)(C)CC2=O)N3)cc1 (configuration not stated),?,-7.5%,14.1µM*,-2.1,17.0,-13.3
CCOC(=O)c1c(-c2ccccc2)csc1NC(=O)/C(C#N)=C\c1ccc(O)c(OC)c1,?,?,/,15.0,-7.6,5.2
CCCc1cc(=O)[nH]c(SCC(=O)Nc2cccc(S(=O)(=O)N3CCOCC3)c2)n1,-4.3%,14.2%,-6.9%,-9.6,2.3,0.0
O=C(CSc1ncccc1-c1nc2ccccc2[nH]1)N1CCCCC1,?,?,?,0.3,5.3,0.9
CCOC(=O)c1csc(N/N=C2\CCc3ccccc32)n1,?,?,-0.7%,-0.8,-92.5*,3.2
CCOC(=O)c1c(C)[nH]c(C(=O)OCC(=O)NC(C)(C)C)c1C,18.4µM*,?,/,-3.5,-9.8,6.1
O=C(COc1ccc2ccccc2c1CN1CCOCC1)N1CCc2ccccc21,?,?,-3.6%,-8.5,-73.9*,-68.6*
Cc1cc(C(=O)Oc2cccnc2)ccc1[N+](=O)[O-],-21.9%,0.2%,/,6.1,19.0,-9.2
CC1(C(=O)N2CC3(CC(c4cccc(NC(=O)CC(c5ccccc5)c5ccccc5)c4)=NO3)C[C@@H]2C(N)=O)CC1 (some centres not stated),-29.3%,-28.2%,-1.3%,24.6,-25.2,24.0
Cn1cnc(S(=O)(=O)N2CCCC(C(=O)NCc3ccc(Cl)cc3)C2)c1 (configuration not stated),1.8%,1.1%,-0.9%,4.3,/,/
Cc1cc(CNC(=S)Nc2ccc(Br)cc2Cl)nn1C,?,?,-1.6%,14.4,-5.6,-3.9
CCOC(=O)C1CCCN(C(=O)Cn2cnc3sc(C)c(S(=O)(=O)N4CCOCC4)c3c2=O)C1 (configuration not stated),-9.4%,-0.5%,/,-7.5,-53.0*,11.6
COc1ccc(-c2nn(C)c3sc(C(=O)Nc4cccc(F)c4)cc23)cc1OC,10.3µM*,14.6µM*,4.4%,-24.4,/,/
c1ccc(C[C@H]2CNCCN2CC2CCCCC2)cc1,16.4µM*,?,2.2%,-0.4,-23.5,21.7
Cc1ccc(NC(=O)c2cc(-c3ccco3)on2)cc1C,?,?,96.7%,-27.0,-11.9,6.5
COC(=O)C1=C(N)Oc2cc(C)n(C)c(=O)c2C1c1ccc(Cl)cc1 (configuration not stated),14.6µM*,?,1.3%,-2.1,9.8,-22.6
CCOC(=O)c1c(C)nc2sc3c(=O)n(-c4ccc(C)cc4)cnc3c2c1-c1ccc(OC)cc1,-11.1%,-8.9%,-1.5%,2.8,14.4,10.8
Cc1ccc(Cc2c(-c3cccc(Br)c3)nc3ccc(Cl)cn23)cc1,18.4µM*,?,?,11.6,17.8,24.1
Cc1ccc(-c2ccc(/C=N/n3cnnc3)o2)cc1Cl,-24.0%,9.5%,-16.5%,-6.6,-28.5,19.0
CC(C)(CO)NCc1c(OCc2ccc(Cl)cc2)ccc2ccccc12,?,?,/,-17.0,-106.3*,-19.4
COc1ccc(C)cc1-n1c(SCC(=O)NCc2ccco2)nc2c([nH]c3ccccc32)c1=O,?,?,?,-14.0,/,/
Cn1c(=O)c(C(=O)NNC(=O)c2ccccc2Cl)c(O)c2ccccc21,18.4µM*,?,/,1.1,-19.9,2.9
SMILES,DT40 TDP1 no CPT,DT40 TDP1 CPT,ClpP mod,DRD3 agonist,IL-1B inflam inh,DRD3 antagonist
COC(=O)C1=CN(C2CC2)C=C(C(=O)OC)C1c1ccccc1OC,-24.6%,-13.1%,31.6µM*,4.7,1.1,13.3
Cc1ccc(CN2CCN(C3CCCC3)C(CCO)C2)s1 (configuration not stated),19.9%,-0.5%,-2.4%,-22.7,-6.6,-51.1*
Cc1noc(C)c1C(=O)N1CCC[C@@]2(CCN(Cc3ccc(C#N)cc3)C2)C1,-12.5%,1.3%,/,/,/,/
CCOC(=O)c1cc(CC)sc1N1C(=O)CC(Sc2ccccc2C(=O)O)C1=O (configuration not stated),4.11µM*,2.91µM*,/,-4.4,26.5,-24.9
CCOC(=O)C1=CN(Cc2cccc(F)c2)S(=O)(=O)NC1CCc1ccccc1 (configuration not stated),25.9µM*,?,-0.8%,-10.4,?,1.6
CCCCN(CC)C(=O)c1c[nH]c2ccc(S(=O)(=O)N(C)c3ccc(Cl)cc3)cc2c1=O,?,?,-17.8%,4.4,/,/
COc1ccc(-c2csc(NC(=O)CSc3nnc(Nc4ccccc4C)s3)n2)cc1,6.51µM*,6.51µM*,/,3.1,19.9,27.1
N#CCCN1CCCc2cc(N=Nc3ccc(C(F)(F)F)cc3)ccc21,?,?,/,-9.3,?,-24.8
COC(=O)c1ccc(-c2nc(CN3CCN(Cc4cccc(C)c4)CC3)c(C)o2)cc1,23.1µM*,?,4.3%,-3.9,6.6,0.6
CC(C)Oc1cc(F)ccc1-c1cc(C(=O)Nc2ccc(C(C)C)cc2)[nH]n1,14.6µM*,18.4µM*,-11.5%,-6.4,5.0,-9.5
COc1cc(C(=O)Nc2ccc(NC(=O)c3ccc(C(C)(C)C)cc3)cc2)cc(OC)c1OC,3.26µM*,2.91µM*,-30.0%,25.1,/,/
CCc1noc(C)c1C(=O)N1CCN(S(=O)(=O)c2ccccc2C(F)(F)F)CC1,18.4%,-17.6%,1.4%,9.0,18.6,19.7
CCOc1ccc(C(=O)COC(=O)c2nc3nccc(C)n3n2)cc1,1.2%,-1.7%,1.0%,-5.0,6.7,-16.1

# High-throughput results (PubChem)
